Consider 40 molecules from PubChem BioAssay.

Activity calls are given as the source filed them. The rule behind the calls is not given here.

What is called inhibition is the share of the control response that was lost under treatment.

The target of the assay is Pantothenate synthetase (Mycobacterium tuberculosis (strain ATCC 25618 / H37Rv)) (UniProt P9WIL5). Briefly: Recombinant Mtb pantothenate synthetase (PanC) inhibitors, coupled enzyme, confirmatory (AID 375).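 Note: 0% = full reaction with vehicle and 100% = no enzyme background.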 The settings on record: coupled enzyme assay; at 10 µM, hits give high values.
Chain of Pantothenate synthetase (Mycobacterium tuberculosis (strain ATCC 25618 / H37Rv)) (P9WIL5 whole entry, looked up): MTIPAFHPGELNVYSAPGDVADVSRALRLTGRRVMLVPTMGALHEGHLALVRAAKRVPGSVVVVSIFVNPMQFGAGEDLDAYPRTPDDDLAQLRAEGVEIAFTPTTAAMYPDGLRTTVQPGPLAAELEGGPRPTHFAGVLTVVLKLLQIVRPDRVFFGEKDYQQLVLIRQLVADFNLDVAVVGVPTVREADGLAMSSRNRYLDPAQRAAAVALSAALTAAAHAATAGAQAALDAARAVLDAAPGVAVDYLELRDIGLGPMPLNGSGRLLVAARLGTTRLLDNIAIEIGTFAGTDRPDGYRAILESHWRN
As for `CC(C)[C@H](NC(=O)NC1CCCC1)C(=O)O`, the inhibition is 0% (inactive).
As for `O=P(O)(O)c1ccccc1OCCOCCOc1ccccc1P(=O)(O)O`, the inhibition was 4% (inactive).
Regarding `Cc1ccc2c(CC(=O)OCc3csc(C)n3)coc2c1`, the inhibition was 0% (inactive).
In the case of `Cc1cc(C)c2ccc(N)nc2c1O`, the inhibition was 0% (inactive).
As to `Cc1cc2c(c(=O)n1C)C(Cc1ccccc1)C(C#N)=C(N)O2` (stereo not given), the inhibition was 3% (inactive).
To `COc1cccc2c1C(=O)c1c(O)c3c(c(O)c1C2=O)C[C@@](O)(C(C)=O)C[C@@H]3O[C@H]1C[C@H](N)[C@H](O)[C@H](C)O1` belongs 0% (inactive).
In the case of `COc1ccc(S(=O)(=O)N(C)CC(=O)N2CCCCC2)cc1Cl`, the inhibition was 0% (inactive).
To `CCN(CC)S(=O)(=O)c1ccc(N2CCCC2)c(C(=O)OCC(=O)/C(C#N)=C(\C)N)c1` belongs 6% (inactive); to `COc1ccc(C2/C(=C(/O)c3ccc(OC(C)C)cc3)C(=O)C(=O)N2CCCN2CCOCC2)cc1` (stereo not given), 0% (inactive).
In the case of `CCn1c(SCC(=O)N2CCCc3ccccc32)nnc1-c1cccs1`, the inhibition was 0% (inactive).
To `CCOc1ccccc1C1CC(c2ccc(Br)cc2)Nc2nc(N)nn21` (stereo not given) belongs 10% (inactive); to `CCn1c2ccccc2c2cc(N)ccc21`, 0% (inactive); to `CCOC(=O)c1sc(NC(=O)CSc2nnc(-c3ccc(OC)cc3)n2CCOC)nc1C`, 6% (inactive).
Regarding `Cc1cc(C)cc(-n2ccnc2SCC(=O)Nc2ccc3c(c2)OCCO3)c1`, the inhibition is 0% (inactive).
Regarding `Cn1c(SCC(N)=O)nnc1C1CCN(C(=O)NCc2ccccc2)CC1`, the inhibition is 0% (inactive).
For the molecule `O=C(CCC(=O)OCC(=O)c1ccccc1)NC1CCCCC1`, the inhibition was 2% (inactive).
For `CCCC(=O)Nc1nnc(CC(=O)N2CCCC2)s1`, the inhibition was 0% (inactive).
As to `[N-]=[N+]=CC(=O)CC(c1ccccc1)N1C(=O)c2ccccc2C1=O` (stereo not given), the inhibition was 0% (inactive).
For `CC1c2nc3ccccc3n2C(CC(=O)NCc2ccccn2)C(=O)N1Cc1ccccc1` (stereo not given), the inhibition was 0% (inactive).
Take `CN(C)C(=O)CSc1nnc2sc3ccccc3n12`: the inhibition is 0% (inactive).
As to `COc1ccccc1C(=O)NCC(c1cccnc1)N(C)C` (stereo not given), the inhibition is 0% (inactive).
For `COc1ccccc1C1CC(c2ccc(C)cc2)Nc2ncnn21` (stereo not given), the inhibition was 3% (inactive).
For the molecule `c1ccc(-c2nnc(-c3ccco3)n2-c2ccccc2)cc1`, the inhibition is 0% (inactive).
Consider `COc1cc2c(cc1OC)C(c1ccc(C)o1)CC(=O)N2` (stereo not given), for which the inhibition is 3% (inactive).
On to `COc1ccc(OC)c(S(=O)(=O)Nc2ccccc2C(=O)O)c1`, for which the inhibition is 6% (inactive).
With `CC(C)OC(=O)c1cc(=O)[nH]c2ccccc12`, the inhibition is 0% (inactive).
The same measure for `CN(C(=O)c1ccc2c(=O)n3c(nc2c1)CCCCC3)c1ccccc1`: 4% (inactive); for `CCNC(=O)N(C(=O)NCC)n1c(C)nnc1C`: 0% (inactive).
Consider `COC(=O)c1ccccc1NC(=O)Nc1cc(C)cc(C)n1`, for which the inhibition is 2% (inactive).
`O=C1CC(N2CCN(C3CCc4ccccc4C3)CC2)C(=O)N1c1ccccc1` (stereo not given): the inhibition is 0% (inactive).
With `O=C(NCc1ccc2c(c1)OCO2)c1ccc(NS(=O)(=O)c2ccc3c(c2)OCCO3)cc1`, the inhibition is 0% (inactive).
To `CC(C)OC(=O)C(C)(C)Oc1ccc(C(=O)c2ccc(Cl)cc2)cc1` belongs 0% (inactive).
For the molecule `COc1ccccc1NC(=O)C(C)NS(=O)(=O)c1ccc(F)cc1` (stereo not given), the inhibition was 0% (inactive).
For the molecule `COc1ccc(OC)c(C2C(C(=O)Nc3ccc(F)cc3)=C(C)Nc3nc(CCCO)nn32)c1` (stereo not given), the inhibition is 5% (inactive).
With `CC(C)c1ccc(NC(=O)C2CC(=O)N(C(C)C)C2)cc1` (stereo not given), the inhibition is 5% (inactive).
To `O=c1[nH]cnc2c1C1(CCCC1)Cc1ccccc1-2` belongs 0% (inactive); to `COc1ccc(C(C(C(=O)c2cccs2)N2CCOCC2)N2CCOCC2)cc1OC` (stereo not given), 0% (inactive).
The same measure for `CCOC(=O)/C(C#N)=C1\Nc2ccccc2N=C1N(CC(C)C)CC(C)C`: 6% (inactive).
Turning to `Cn1c(-c2ccccc2)cc(=O)c2ccccc21`, the inhibition is 0% (inactive).
As for `Cc1ccc(C(=O)Nc2ccc3c(c2)OCO3)cc1S(=O)(=O)N1CCCC1`, the inhibition is 0% (inactive).
